Potency and outcome data for 30 molecules are collected here from PubChem BioAssay (NCATS).

Experiment [1] addresses Glutathione peroxidase 1 (Homo sapiens) (UniProt P07203). Put plainly: Primary qHTS Assay for Inhibitors of Recombinant Selenoprotein Glutathione Peroxidase 1 (GPX1) (AID 1845191). Also: nearly all actives have a fitted effect of over 65% in size. The following applies: recombinant GPX1, GR-coupled NADPH fluorescence, 15 min; series mostly up to 48.8 µM. The essentials: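 GR-coupled assay: compounds preincubated 30 min at room temperature with GPX1, then reaction started with CHP; final 10 nM GPX1, 1 mM GSH, 0.5 mM CHP, 0.5 mM NADPH, 100 nM GR, 0.01% BSA, pH 7.5 Tris buffer. NADPH fluorescence (340/450 nm) read at 0 and 15 min.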

The target in experiment [2] is Phospholipid hydroperoxide glutathione peroxidase GPX4 (Homo sapiens) (UniProt P36969). In words: Primary qHTS Assay for Inhibitors of Recombinant Selenoprotein Glutathione Peroxidase 4 (GPX4) (AID 1845192). Also: nearly all actives have a fitted effect of over 65% in size. Also: potency is read from the fitted curve at half-maximal effect. The note with it: recombinant GPX4, GR-coupled NADPH fluorescence, 15 min; series mostly up to 50 µM. Summed up:
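GR-coupled assay: recombinant GPX4 preincubated 30 min with compound at room temperature; final 200 nM GPX4, 1 mM GSH, 0.5 mM cumene hydroperoxide, 0.5 mM NADPH, 100 nM GR, 0.01% BSA, pH 7.5 Tris. NADPH fluorescence (340/450 nm) read at 0 and 15 min.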

Experiment [3] deals with Luciferin 4-monooxygenase (Photinus pyralis) (UniProt P08659). Put plainly: Primary firefly luciferase (FLuc) qHTS assay for identification of artifact compounds. (AID 1845220). Also: nearly all actives have a fitted effect of over 60% in size. The note with it: purified firefly luciferase, luminescence, 5 min; series mostly up to 54.1 µM. The essentials:
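Titrated compounds were incubated 15 min at RT, protected from light, with luciferin and ATP at 10 uM; reaction started with 10 nM FLuc, luminescence imaged at 5 min, and concentration-response fitted by Hill equation.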

The nature of experiment [4]: Primary fluorescence-based thiol-reactive (MSTI) qHTS assay for identification of artifact compounds. (AID 1845221).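 Also: thiol-reactive compounds lower the probe fluorescence signal; nearly all actives have a fitted effect of over 65% in size.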 The note with it: MSTI thiol-reactivity probe, 1 h; series mostly up to 53.8 µM. The essentials: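 MSTI probe at 4 uM final in 2% DMSO/PBS pH 7.4; compounds, 1 h at room temperature in dark. Fluorescence Ex/Em 525/598 nm, normalised to Acetyl-MSTI and MSTI, fitted to 4-parameter Hill.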

Experiment [5] relates to Nanoluciferase (engineered Oplophorus gracilirostris luciferase). Put plainly: Primary Nanoluciferase (NLuc) qHTS assay for identification of artifact compounds. (AID 1845222).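 Also: NLuc secreted into diluted conditioned medium of S16 cells.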 The following applies: NLuc-conditioned medium, Nano-Glo luminescence, 5 min; series mostly up to 54.1 µM. Summed up: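 qHTS format, against NLuc in S16 cell-conditioned medium. Nano-Glo substrate 1:100 was added after 15 min at room temperature. Luminescence was taken after a further 5 min.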

Experiment [6] can be described thus: Primary redox qHTS assay for identification of artifact compounds. (AID 1845223). The following applies: Amplex Red/HRP redox cycling with DTT, fluorescence; series mostly up to 53.8 µM. Summed up:
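Amplex Red (25 uM) and HRP (250 mU/mL) in HBSS, with compounds for 15 min, then 250 uM DTT for 30 min, room temperature, dark. Fluorescence 525/598 nm read; normalized to DMSO and 10 uM DA3003; Hill fit.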

Experiment [7] is described as follows: Quantitative High-Throughput drug screen in 47 multiple myeloma cell lines against the NCATS MIPE library collection: Delta47_JCRB cell viability assay (AID 1918925; also: nearly all actives have a fitted effect of over 45% in size; also: potency is read from the fitted curve at half-maximal effect). The note with it: Delta47 myeloma viability, CellTiter-Glo ATP, 48 h; series mostly up to 45.8 µM. The essentials:
(§1)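 CellTiter-Glo ATP luminescence gave viability after 48 h compound treatment at 37C of 500 multiple myeloma cells per well. Normalisation used DMSO-only wells as 100% and media-only wells as 0% viability; primary qHTS of approved and investigational drugs.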

Experiment [8] is described as follows: Quantitative High-Throughput drug screen in 47 multiple myeloma cell lines against the NCATS MIPE library collection: AMO1_DSMZ cell viability assay (AID 1918927; also: nearly all actives have a fitted effect of over 30% in size; also: potency is read from the fitted curve at half-maximal effect). The following applies: AMO1 myeloma cells viability, CellTiter-Glo ATP luminescence, 48 h; series mostly up to 45.8 µM. The essentials: as §1
A short description of experiment [9]: Quantitative High-Throughput drug screen in 47 multiple myeloma cell lines against the NCATS MIPE library collection: ARP1_JJKsccF8 cell viability assay (AID 1918928; also: nearly all actives have a fitted effect of over 40% in size; also: potency is read from the fitted curve at half-maximal effect). The note with it: ARP1 myeloma cells viability, CellTiter-Glo ATP, 48 h; series mostly up to 45.8 µM. Summed up: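 Luminescence from CellTiter-Glo, taken after 5 min at room temperature, reports cellular ATP as viability. Cells (500 per well) had been treated 48 h at 37 °C with MIPE 4.0 compounds, scaled between DMSO and medium-only controls.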

Experiment [10] in a line: Quantitative High-Throughput drug screen in 47 multiple myeloma cell lines against the NCATS MIPE library collection: ARD_JJKsccE7 cell viability assay (AID 1918929; also: potency is read from the fitted curve at half-maximal effect). The following applies: ARD myeloma cell line viability, CellTiter-Glo, 48 h; series mostly up to 45.8 µM. Summed up:
as §1

Experiment [11] concerns the target Metallo-beta-lactamase type 2 (Klebsiella pneumoniae) (UniProt C7C422). Put plainly: qHTS to identify inhibitors of the New Delhi Metallo-beta-lactamase (NDM): assay validation screen against the NCATS LOPAC Collection (AID 1794843).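 Also: nitrocefin turnover by NDM-1 measured as 485 nm absorbance at plateau.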 The note with it: NDM-1 enzyme, nitrocefin hydrolysis, absorbance 485 nm; series mostly up to 38.4 µM. Summed up: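 Nitrocefin hydrolysis (50 uM substrate stock) by NDM-1, 2 nM final, was followed by 485 nm absorbance after compound preincubation; buffer was 50 mM HEPES pH 7.0, 1 uM ZnSO4, 0.01% Tween20.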

Inconclusive results are not listed. Calls of active or inactive are those of the source. Calls follow the shape of the dose curve; as a rule, active = well fitted curve in the direction sought with a large enough effect; inconclusive = small, poorly fitted or top-dose-only effect, or another doubt; inactive = no such curve, though single readings can be large; an effect the other way counts as inactive or inconclusive.

Sequence of Metallo-beta-lactamase type 2 (Klebsiella pneumoniae) (C7C422 whole entry, looked up): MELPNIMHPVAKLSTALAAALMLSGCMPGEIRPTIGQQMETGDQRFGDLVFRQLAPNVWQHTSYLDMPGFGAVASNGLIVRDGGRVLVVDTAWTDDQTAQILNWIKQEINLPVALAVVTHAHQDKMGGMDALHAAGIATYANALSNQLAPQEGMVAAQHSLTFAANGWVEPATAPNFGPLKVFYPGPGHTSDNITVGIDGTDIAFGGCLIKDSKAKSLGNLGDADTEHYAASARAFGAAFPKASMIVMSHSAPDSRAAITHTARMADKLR
Sequence of Phospholipid hydroperoxide glutathione peroxidase GPX4 (Homo sapiens) (P36969 whole entry, looked up): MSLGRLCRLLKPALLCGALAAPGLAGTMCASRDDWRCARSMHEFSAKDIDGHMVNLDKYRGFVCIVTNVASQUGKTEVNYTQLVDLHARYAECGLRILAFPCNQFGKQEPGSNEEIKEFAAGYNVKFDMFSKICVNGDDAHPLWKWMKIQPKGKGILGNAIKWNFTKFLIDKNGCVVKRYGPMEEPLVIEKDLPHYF
Sequence of Glutathione peroxidase 1 (Homo sapiens) (P07203 whole entry, looked up): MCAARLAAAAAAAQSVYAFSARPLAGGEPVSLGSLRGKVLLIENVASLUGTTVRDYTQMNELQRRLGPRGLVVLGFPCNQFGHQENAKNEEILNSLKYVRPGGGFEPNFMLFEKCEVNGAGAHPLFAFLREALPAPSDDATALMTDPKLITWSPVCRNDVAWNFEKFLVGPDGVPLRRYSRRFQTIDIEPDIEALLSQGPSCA

As to `CCCC1CCCCN1` (stereo not given), the Potency entry in [1] and in [2] was “inactive” each time.

For the molecule `CNC(=O)c1ccc(N2C(=S)N(c3ccc(C#N)c(C(F)(F)F)c3)C(=O)C23CCC3)cc1F`, the Potency result in [1], in [2] and in experiment [9] was “inactive” each time. In addition, the molecule was classed as inactive in experiment [3], in experiment [4], in [5] and in experiment [6]. Also, the Potency in experiment [7] is 4180 nM (active); in experiment [8], 2640 nM (active); in experiment [10] it was 16600 nM (active).

Regarding `Oc1cc(Cl)ccc1Oc1ccc(Cl)cc1Cl`, the Potency entry in experiment [1] and in experiment [2] was “inactive” each time.

In the case of `CC(C)(C)CC(C)(C)c1ccc(O)cc1`, the Potency entry in experiment [1] and in experiment [2] was “inactive” in each case.

Take `C[C@@H]1O[C@@H](O[C@H]2C[C@@H](O)[C@]3(CO)[C@H]4[C@H](O)C[C@]5(C)[C@@H](C6=CC(=O)OC6)CC[C@]5(O)[C@@H]4CC[C@]3(O)C2)[C@H](O)[C@H](O)[C@H]1O`: the molecule was classed as inactive in experiment [11], in [3], in [4], in [5] and in [6]. The Potency entry in experiment [2] was “inactive”. The Potency in experiment [7] was 29.6 nM (active); in [8], 9.3 nM (active); in [9] it was 41.8 nM (active); in experiment [10] it was 14.8 nM (active).

For the molecule `CCCN1CCC[C@@H]2Cc3[nH]ncc3C[C@H]21`, in [11], the outcome was inactive. Besides, in experiment [2], the Potency result is “inactive”.

As to `FC(F)(F)c1cccc(C2=CCN(CCc3ccc4ccccc4c3)CC2)c1`, the Potency result in experiment [1] and in experiment [2] was “inactive” in each case.

Consider `N[C@@H]1C[C@H]1c1ccccc1`, for which the Potency result in [1] and in experiment [2] was “inactive” in each case.

For the molecule `CCN(CC)C(=O)N[C@@H]1C=C2c3cccc4[nH]cc(c34)C[C@@H]2N(C)C1`, the Potency entry in experiment [1] and in experiment [2] was “inactive” throughout.

For the molecule `Oc1cccc2cccnc12`, in [2], the Potency result was “inactive”.

For `CC(C)CC(N(C)C)C1(c2ccc(Cl)cc2)CCC1` (stereo not given), the Potency entry in experiment [1], in experiment [2], in experiment [8], in experiment [9] and in experiment [10] was “inactive” throughout.

In the case of `CN(C)CCN(C)CCc1ccc(Cl)c(Cl)c1`, the Potency entry in [2], in [9] and in experiment [10] was “inactive” in each case. For the same molecule, the Potency in experiment [8] was 20900 nM (active).

`Clc1ccc(CCC(Cn2ccnc2)Sc2c(Cl)cccc2Cl)cc1` (stereo not given): the Potency result in experiment [2] was “inactive”.

Turning to `COC1(CS(=O)c2ccccc2)CCN(CCc2c[nH]c3ccc(F)cc23)CC1` (stereo not given), the Potency entry in experiment [2], in experiment [9] and in experiment [10] was “inactive” in each case.

With `C=C1CC[C@@]2(O)[C@H]3Cc4ccc(O)c5c4[C@@]2(CCN3CC2CC2)[C@H]1O5`, the Potency entry in experiment [2] was “inactive”.

`CCCC(C)(COC(N)=O)COC(=O)NC(C)C` (stereo not given): the Potency entry in experiment [7], in experiment [8] and in [9] was “inactive” in each case.

Regarding `COC[C@@H](NC(C)=O)C(=O)NCc1ccccc1`, the Potency result in experiment [2], in [7], in experiment [8] and in experiment [10] was “inactive” throughout.

In the case of `C[C@]12CC[C@H]3[C@@H](CCC4=CC(=O)CC[C@@H]43)[C@@H]1CC[C@@H]2OC(=O)CCc1ccccc1`, the Potency result in experiment [2] was “inactive”.

In the case of `CN1CCN(C(=O)O[C@H]2c3nccnc3C(=O)N2c2ccc(Cl)cn2)CC1`, the Potency result in experiment [2] and in [8] was “inactive” in each case.

For `O=C1CC[C@@]2(O)[C@H]3Cc4ccc(O)c5c4[C@@]2(CCN3CC2CC2)[C@H]1O5`, the Potency entry in [1], in experiment [2], in [9] and in experiment [10] was “inactive” each time.

Turning to `O=P1(NCCCl)OCCCN1CCCl` (stereo not given), the Potency entry in experiment [2] is “inactive”. For the same molecule, the Potency in experiment [8] was 5900 nM (active).

As to `C[C@@H]1[C@@H](CC(C[C@H]2O[C@@H]3O[C@]4(C)CC[C@@H]5[C@H](C)CC[C@@H]([C@H]2C)[C@@]35OO4)C[S+](=O)([O-])c2ccc(COC(=O)N(C)C)cc2)O[C@@H]2O[C@]3(C)CC[C@H]4[C@H](C)CC[C@@H]1[C@@]24OO3` (stereo not given in full), the Potency in experiment [7] was 235 nM (active); in experiment [8] it was 118 nM (active); in experiment [9] it was 93.5 nM (active); in [10], 118 nM (active).

On to `CC1=C2C[C@@H]3[C@@H](CC=C4C[C@@H](O)CC[C@@]43C)[C@@H]2CC[C@]12O[C@H]1C[C@H](C)CN[C@H]1[C@H]2C`, for which the Potency result in experiment [8], in experiment [9] and in experiment [10] was “inactive” in each case.

Consider `C[C@@H]1[C@@H](C(=O)C[C@H]2O[C@@H]3O[C@]4(C)CC[C@@H]5[C@H](C)CC[C@@H]([C@H]2C)[C@@]35OO4)O[C@@H]2O[C@]3(C)CC[C@H]4[C@H](C)CC[C@@H]1[C@@]24OO3`, for which the Potency in experiment [7] is 235 nM (active); in [8], 83.3 nM (active); in experiment [9], 132 nM (active); in [10], 148 nM (active).

On to `CN(C)CCc1ccc(O)cc1`, for which the Potency result in [7], in experiment [8] and in experiment [10] was “inactive” in each case.

For `Oc1ccccc1-c1ccccc1`, the Potency result in [2] is “inactive”.

Take `Cn1cc(C2=C(c3cn(C4CCN(Cc5ccccn5)CC4)c4ccccc34)C(=O)NC2=O)c2ccccc21`: the Potency result in [1] and in experiment [2] was “inactive” throughout. The results for the Potency in experiment [7], in [8] and in experiment [10] were 5900 nM (active), 935 nM (active) and 9350 nM (active), respectively.

Turning to `O=C(O)C(=O)c1cn(Cc2ccccc2)c2ccc(-c3ccc(OC(F)(F)F)cc3)cc12`, the Potency in [2] is 9040 nM (active); in experiment [7], 20900 nM (active). In addition, the result in [3], in experiment [4], in [5] and in [6] was inactive. The Potency entry in experiment [8], in [9] and in experiment [10] was “inactive” each time.

With `COc1ccc(Cc2nccc3cc(OC)c(OC)cc23)cc1OC`, in experiment [2], the Potency entry is “inactive”.

As for `COc1ccc(C(=O)c2c(C)n(CCN3CCOCC3)c3ccccc23)cc1`, the Potency entry in experiment [2], in [7], in experiment [8], in experiment [9] and in [10] was “inactive” throughout.
